Measurements as given in PubChem BioAssay AID2284117 (EPA ToxCast).
The source made the active and inactive calls. How the source made its calls: active means hit-call score of the fitted dose curve at least 0.9, where 1 is the maximum; inactive means score below 0.9.

Each compound was assayed against human PDE4A1A Phosphodiesterase, PDE4A (gene 5141) (UniProt P27815) (assay: ERF_FR_ENZ_hPDE4A: Eurofins (ERF) Enzymatic LeadHunter Assay for human PDE4A1A Phosphodiesterase).
Description: ERF_FR_ENZ_hPDE4A is a biochemical, single-readout assay that uses extracted gene-proteins in a cell-free assay. Measurements were taken 0.33 hour after chemical dosing in a 96-well plate. See PDE4A1A Human Phosphodiesterase Enzymatic Assay, Cerep.ERF_FR_ENZ_hPDE4A is an assay component calculated from the ERF_FR_ENZ_hPDE4A assay. It is designed to measure enzyme activity using a type of enzyme reporter as detected by scintillation counting with radiometry technology.Data from the assay component ERF_FR_ENZ_hPDE4A was analyzed at the assay endpoint, ERF_FR_ENZ_hPDE4A, in the positive analysis fitting direction relative to DMSO as the negative control and baseline of activity. Using a type of enzyme reporter, loss-of-signal activity can be used to understand changes in enzymatic activity as they relate to gene PDE4A. To generalize the intended target to other relatable targets, this assay endpoint is annotated to the phosphodiesterase intended target family, where the subfamily is cyclic nucleotide signaling.
Human cells are incubated for 10 minutes at room temprature with [3H]cAMP + cAMP (0.5uM) as sunstrate and Nitrendipine as control inhibitor. Test Sample Requirements: Minimum for 1) Screen: 60 ul of 10 mM stock -OR- 1 mg (pre-weighed) for 10 uM final testing. 2) Dose Response: 90 ul of 10 mM stock -OR- 1 mg (pre-weighed) for a top concentration at 10 uM.

Chain of human PDE4A1A Phosphodiesterase, PDE4A (gene 5141) (P27815 whole entry, looked up): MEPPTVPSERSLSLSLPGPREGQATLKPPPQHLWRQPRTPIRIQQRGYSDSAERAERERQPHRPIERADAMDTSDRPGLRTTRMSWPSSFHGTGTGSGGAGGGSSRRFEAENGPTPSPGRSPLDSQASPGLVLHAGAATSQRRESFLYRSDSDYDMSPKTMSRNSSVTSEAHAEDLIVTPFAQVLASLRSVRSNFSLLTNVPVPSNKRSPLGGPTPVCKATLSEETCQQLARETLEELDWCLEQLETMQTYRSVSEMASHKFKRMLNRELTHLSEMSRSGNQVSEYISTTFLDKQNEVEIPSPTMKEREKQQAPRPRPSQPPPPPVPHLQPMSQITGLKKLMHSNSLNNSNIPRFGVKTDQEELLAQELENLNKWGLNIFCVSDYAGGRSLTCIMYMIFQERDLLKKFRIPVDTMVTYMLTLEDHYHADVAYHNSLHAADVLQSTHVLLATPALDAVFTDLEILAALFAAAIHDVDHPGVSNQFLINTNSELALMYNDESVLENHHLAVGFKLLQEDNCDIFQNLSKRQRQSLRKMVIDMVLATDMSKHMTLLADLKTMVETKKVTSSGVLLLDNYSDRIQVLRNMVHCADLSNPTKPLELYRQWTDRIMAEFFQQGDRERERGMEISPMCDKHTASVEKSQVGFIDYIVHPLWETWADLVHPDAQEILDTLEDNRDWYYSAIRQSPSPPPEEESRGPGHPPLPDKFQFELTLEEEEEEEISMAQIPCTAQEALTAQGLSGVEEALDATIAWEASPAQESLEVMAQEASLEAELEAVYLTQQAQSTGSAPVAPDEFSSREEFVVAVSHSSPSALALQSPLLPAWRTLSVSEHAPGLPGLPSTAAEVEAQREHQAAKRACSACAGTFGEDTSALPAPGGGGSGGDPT

SMILES | AC50
COc1cc(CCC(=O)CC(=O)CCc2ccc(O)c(OC)c2)ccc1O | 2660 nM (active)
